The panel holds about 83,000 compounds, 20% with a hit somewhere; the sample as a whole holds those more often.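 Negative percent growth values reflect cell death: -40 means 40% of the cells present at the start died, and -100 means all died.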 Values without a mark were called inactive. Calls of active or inactive are those of the source. How the source made its calls: active means growth percent below 10; inactive means the rest.
Experiments:
Test in all cases: NCI-60 one-dose screen, 48 h (100 = growth as untreated, 0 = no growth, -100 = all killed)
[1] = tested on: DU-145 prostate; details: 10 µM
[2] = tested on: K-562 leukemia; details: 10 µM
[3] = tested on: MALME-3M melanoma; details: 10 µM
[4] = tested on: MDA-MB-231 breast; details: 10 µM
[5] = tested on: RXF 393 renal; details: 10 µM
[6] = tested on: SF-268 CNS; details: 10 µM
[7] = tested on: SF-295 CNS; details: 10 µM
[8] = tested on: SF-539 CNS; details: 10 µM
[9] = tested on: M14 melanoma; details: 10 µM
[10] = tested on: HCT-15 colon; details: 10 µM
[11] = tested on: HT29 colon; details: 10 µM
[12] = tested on: SNB-75 CNS; details: 10 µM
[13] = tested on: SNB-19 CNS; details: 10 µM
[14] = tested on: PC-3 prostate; details: 10 µM
[15] = tested on: SK-MEL-5 melanoma; details: 10 µM
[16] = tested on: UACC-62 melanoma; details: 10 µM unless noted
[17] = tested on: LOX IMVI melanoma; details: 10 µM
[18] = tested on: SK-MEL-28 melanoma; details: 10 µM
[19] = tested on: UACC-257 melanoma; details: 10 µM
[20] = tested on: U251 CNS; details: 10 µM

| Structure (SMILES) | growth [1] [%] | growth [2] | growth [3] | growth [4] | growth [5] | growth [6] [%] | growth [7] | growth [8] | growth [9] | growth [10] | growth [11] | growth [12] [%] | growth [13] [%] | growth [14] [%] | growth [15] | growth [16] | growth [17] | growth [18] | growth [19] [%] | growth [20] |
| --- | --- | --- | --- | --- | --- | --- | --- | --- | --- | --- | --- | --- | --- | --- | --- | --- | --- | --- | --- | --- |
| O=C(Cc1ccc(OCc2ccccc2)cc1)NCc1ccc2c(c1)OCO2 | 84.6 | 27.6% | 46.6% | 82.8% | 105% | 68.9 | -16.6% (active) | 93.7% | 61.9% | 48.9% | 27.4% | 91.8 | 85.7 | 64.6 | 95.8% | 61.8% | 50% | 74.7% | – | – |
| OCC1OC(OC2C(O)C(CO)OC2(CO)OC2OC(CO)C(O)C(O)C2O)C(O)C(O)C1O (stereo unspecified) | 116 | 139% | 138% | 99.6% | 118% | 106 | 131% | 96.9% | – | 107% | 102% | 86.1 | 102 | – | 109% | 107% | 93.1% | 106% | 97.6 | 109% |
| CC(C)OC(C(=O)O)c1ccccc1 (stereo unspecified) | 113 | 124% | 133% | 99.3% | 117% | 104 | 138% | 102% | – | 97.8% | – | 78.2 | 99.5 | 82.9 | – | 97.1% | 88.5% | 102% | 116 | 111% |
| CCC(C)(C)C1CCC(O)CC1 (stereo unspecified) | 107 | 110% | 96.4% | 94.9% | 109% | 101 | 114% | 104% | – | – | 97.5% | 100 | 100 | 99.2 | 97.8% | 98.2% | 91.1% | 114% | 99.8 | 107% |
| Cc1cc(C(O)(c2ccc(Nc3ccccc3)cc2)c2ccc(Nc3ccc(S(=O)(=O)O)cc3)cc2)ccc1N (stereo unspecified) | 11.7 | 8.74% (active) | -47.6% (active) | -51.5% (active) | -61.8% (active) | 14.8 | 5.34% (active) | -63.9% (active) | -42.6% (active) | -54% (active) | -78.4% (active) | 16.8 | 19.7 | 12.1 | -90.4% (active) | -22.7% (active) | -65.9% (active) | -86.9% (active) | – | -59.4% (active) |
| COCCCNC(=O)c1nnn2c1nc(N)c1cc(Cl)ccc12 | 105 | 34.6% | 65.1% | 100% | 103% | 94.1 | 91.7% | 94% | 79.3% | 85.6% | 73.4% | 70.6 | 102 | 80.6 | 98.4% | 80% | 88.3% | 87% | – | – |
| O=C(O)/C=C/C(=O)NCc1ccccc1 | 121 | 108% | 99% | 125% | 104% | 110 | 98.1% | 95.7% | 103% | 97.3% | 105% | 81.9 | 115 | 101 | – | 118% | 97% | 105% | – | 118% |
| CCO/C=C1\SC(=S)N(c2cccc(C)c2)C1=O | 111 | 99.5% | 98.4% | 117% | 105% | 101 | 97% | 97.8% | 119% | 101% | 102% | 80.6 | 111 | 92.5 | – | 105% | 104% | 104% | – | 98.6% |
| COc1ncnc2c1cnn2C | 111 | 115% | 126% | 100% | 114% | 101 | 112% | 96.8% | – | 98.9% | – | 113 | 110 | 101 | 101% | 98.9% | 98% | 111% | 106 | 106% |
| O/N=C/c1ccc(O)cc1O | 112 | 105% | 109% | 105% | 112% | 105 | 107% | 104% | – | 89.9% | 102% | 89.3 | 96.6 | 86.4 | 104% | 96.5% | 105% | 107% | 87.7 | 90.6% |
| C=CCOC(=O)C(=O)OCC=C | 112 | 95.1% | 139% | 108% | 103% | 103 | 154% | 91.8% | – | 100% | 101% | 102 | 94.7 | – | 98.8% | 102% | 111% | 113% | 102 | 106% |
| COc1ccc(/C=C/c2cccc[n+]2C)cc1 | 111 | 100% | 94.6% | 111% | 101% | 97.2 | 99.1% | 103% | 103% | 99.1% | 88% | 83.2 | 95.1 | 87 | 105% | 114% | 94.2% | 109% | – | 77.6% |
| CCCNC(=O)c1ccc(S(N)(=O)=O)cc1 | 109 | 107% | 113% | 101% | 107% | 103 | 127% | 97.8% | – | 110% | 93.1% | 72.6 | 107 | – | 101% | 109% | 98.9% | 97.8% | 110 | 103% |
| CC1(C)N=C(N)N=C(N)N1c1ccc(Cl)cc1 | 55.2 | 20.1% | 63.4% | 69% | 71% | 36.6 | 4.05% (active) | 22.7% | – | 73.6% | 29.8% | 75.8 | 58 | 33.1 | 31.7% | 41.4% | 24.6% | – | 64 | – |
| CC(=O)OCCC(C)CCC=C(C)C (stereo unspecified) | 107 | 98.5% | 114% | 98.1% | 116% | 97.2 | 106% | 99.1% | – | – | 105% | 95.9 | 103 | 92.3 | 101% | 97.8% | 103% | 113% | 106 | 102% |
| CCOc1ccc(I)cc1 | 105 | 119% | 108% | 102% | 107% | 96.4 | 113% | 97.8% | – | 103% | 106% | 91.4 | 104 | 88.4 | 118% | 95.2% | 100% | 107% | 104 | 103% |
| CCOC(=O)c1[nH]c(C)c(C(C)=O)c1C | 93.7 | 87.3% | 95.7% | 96.6% | 97.3% | 93.5 | 92.6% | 92.6% | – | – | 93% | 78.2 | 94.4 | – | 93.4% | 100% | 82.2% | 97.4% | 98.3 | 91.2% |
| Cc1ccc(CCCC(=O)O)c(C)c1 | 107 | 97.8% | 105% | 108% | 100% | 104 | 98.5% | 96.5% | 107% | 99% | 98.8% | 79.2 | 101 | 97.1 | 102% | 102% | 99.3% | 98.1% | – | 94.1% |

— PubChem BioAssay (NCI)
